In PubChem BioAssay AID1159580 (chemical genetic matrix, 2015):
In all, about 5,500 compounds went through this assay and about 2,000 (36%) were called active. Inconclusive results (about 18%) are left out. No stated cut-off is given here; in the data, active means normalized growth mostly below about 0.91 (no sharp cut-off); inconclusive means no clear call, values can overlap the other calls; inactive means mostly above about 0.92. Some of the results follow.

Assay: chemical genetic growth profiling, strain panel (AID 1159580);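 further: tested at 20 µM; growth read once vehicle control cultures reached saturation at 30 °C; 1 = growth at the plate median or of vehicle wells; lower values mean less growth of the strain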
Conditions: S. cerevisiae deletion strains, growth OD
[1] = locus YDL101C, strain DUN1, active compounds read low
[2] = locus YHR030C, strain SLT2, active compounds read low
[3] = locus YHR079C, strain IRE1, active compounds read low
[4] = locus YJL095W, strain BCK1, active compounds read low
[5] = locus YJR066W, strain TOR1, active compounds read low
[6] = locus YLR113W, strain HOG1, active compounds read low
[7] = locus YNL183C, strain NPR1, active compounds read low
[8] = locus YOR231W, strain MKK1, active compounds read low
[9] = locus YPL256C, strain CLN2, active compounds read low

Measured: normalized growth

O=C(NCCCCO)OCC1c2ccccc2-c2ccccc21
inactive: locus YAL013W, strain DEP1, active compounds read low 1 | locus YBR229C, strain ROT2, active compounds read low 0.997 | [1] 1 | locus YDR150W, strain NUM1, active compounds read low 0.986 | locus YEL061C, strain CIN8, active compounds read low 0.985 | locus YGR078C, strain PAC10, active compounds read low 0.991 | locus YGR229C, strain SMI1, active compounds read low 0.987 | [2] 0.867 | locus YHR087W, strain rtc3, active compounds read low 0.987 | locus YJR043C, strain POL32, active compounds read low 0.989 | locus YJR075W, strain HOC1, active compounds read low 1.01 | locus YLR039C, strain RIC1, active compounds read low 1.02 | locus YLR058C, strain SHM2 (second series), active compounds read low 0.98 | locus YLR085C, strain ARP6, active compounds read low 0.886 | locus YLR262C, strain YPT6, active compounds read low 1.02 | locus YML094W, strain GIM5, active compounds read low 0.955 | locus YMR219W, strain ESC1, active compounds read low 0.995 | locus YMR263W, strain SAP30, active compounds read low 0.959 | locus YMR307W, strain GAS1, active compounds read low 0.812 | locus YNL153C, strain GIM3, active compounds read low 0.983 | locus YNL298W, strain CLA4 (second series), active compounds read low 0.929 | locus YNL322C, strain KRE1, active compounds read low 1 | locus YNR030W, strain Alg12, active compounds read low 0.963 | locus YPL055C, strain LGE1, active compounds read low 0.953 | locus YPL241C, strain CIN2, active compounds read low 0.937 | locus YPR135W, strain CTF4, active compounds read low 0.959

O=C(Nc1ccccc1C(=O)O)OCC1c2ccccc2-c2ccccc21
active: [2] 0.366 | locus YHR082C, strain KSP1, active compounds read low 0.591 | locus YKL048C, strain ELM1, active compounds read low 0.799 | [6] 0.8 | locus YOR061W, strain CKA2, active compounds read low 0.553 | [9] 0.808
inactive: locus YAR019C, strain CDC15, active compounds read low 0.993 | locus YBL105C, strain PKC1, active compounds read low 0.989 | locus YBR135W, strain CKS1, active compounds read low 0.978 | locus YBR136W, strain MEC1, active compounds read low 0.987 | locus YBR160W, strain CDC28, active compounds read low 0.981 | locus YDL017W, strain CDC7, active compounds read low 0.986 | locus YDL028C, strain MPS1, active compounds read low 0.987 | [1] 0.988 | locus YDL108W, strain KIN28, active compounds read low 0.984 | locus YDL132W, strain cdc53, active compounds read low 0.985 | locus YDL214C, strain PRR2, active compounds read low 0.884 | locus YDR052C, strain DBF4, active compounds read low 0.983 | locus YDR054C, strain cdc34, active compounds read low 0.99 | locus YDR226W, strain ADK1, active compounds read low 0.982 | locus YDR477W, strain SNF1, active compounds read low 0.859 | locus YER123W, strain YCK3, active compounds read low 0.839 | locus YER133W, strain GLC7, active compounds read low 0.901 | locus YFL009W, strain cdc4, active compounds read low 0.986 | locus YFL029C, strain CAK1, active compounds read low 0.992 | locus YFR003C, strain YPI1, active compounds read low 0.985 | locus YFR019W, strain FAB1, active compounds read low 0.803 | locus YFR028C, strain CDC14, active compounds read low 0.979 | locus YGR040W, strain KSS1, active compounds read low 0.857 | locus YGR052W, strain FMP48, active compounds read low 0.701 | locus YGR092W, strain DBF2, active compounds read low 0.683 | [3] 0.793 | locus YHR205W, strain SCH9, active compounds read low 0.746 | locus YIL147C, strain SLN1, active compounds read low 0.986 | [4] 0.665 | locus YJL128C, strain PBS2, active compounds read low 0.927 | locus YJL157C, strain FAR1, active compounds read low 0.893 | locus YJR016C, strain ILV3, active compounds read low 0.99 | locus YJR066W, strain TOR1 (second series), active compounds read low 0.826 | [5] 0.709 | locus YKL067W, strain YNK1, active compounds read low 0.866 | locus YKL101W, strain HSL1, active compounds read low 0.72 | locus YKL193C, strain SDS22, active compounds read low 0.987 | locus YKL203C, strain TOR2, active compounds read low 0.883 | locus YLR133W, strain CKI1, active compounds read low 0.78 | locus YLR403W, strain SFP1, active compounds read low 0.795 | locus YML070W, strain DAK1, active compounds read low 0.842 | locus YMR001C, strain CDC5, active compounds read low 0.986 | locus YMR205C, strain PFK2 (second series), active compounds read low 0.853 | locus YMR277W, strain FCP1, active compounds read low 0.989 | locus YNL006W, strain LST8, active compounds read low 0.978 | locus YNL020C, strain ARK1, active compounds read low 0.728 | locus YNL161W, strain CBK1, active compounds read low 0.983 | [7] 0.742 | locus YNL207W, strain RIO2, active compounds read low 0.992 | locus YNL222W, strain SSU72, active compounds read low 0.985 | locus YNL307C, strain MCK1 (second series), active compounds read low 0.703 | locus YOL078W, strain AVO1, active compounds read low 0.977 | locus YOL136C, strain PFK27, active compounds read low 0.805 | locus YOR119C, strain RIO1, active compounds read low 0.927 | [8] 0.818 | locus YOR329C, strain SCD5, active compounds read low 0.993 | locus YPL031C, strain PHO85, active compounds read low 0.827 | locus YPL153C, strain RAD53, active compounds read low 0.855 | locus YPL204W, strain HRR25, active compounds read low 0.797 | locus YPL209C, strain IPL1, active compounds read low 0.984 | locus YPR025C, strain CCL1, active compounds read low 0.991 | locus YPR106W, strain ISR1, active compounds read low 0.977 | locus YPR111W, strain DBF20, active compounds read low 0.96 | strain NNK1, active compounds read low 0.987 | strain TSCII, active compounds read low 0.99

CC(C)C[C@@H](NC(=O)OCC1c2ccccc2-c2ccccc21)C(=O)O
inactive: locus YAL021C, strain ccr4, active compounds read low 0.988 | locus YAL026C, strain drs2, active compounds read low 0.982 | locus YAL030W, strain snc1, active compounds read low 0.991 | locus YBL061C, strain skt5, active compounds read low 1.01 | locus YBR009C, strain hhf1, active compounds read low 1.01 | locus YBR023C, strain chs3, active compounds read low 1 | locus YBR171W, strain sec66, active compounds read low 1 | locus YBR231C, strain swc5, active compounds read low 1.01 | locus YBR279W, strain paf1, active compounds read low 0.998 | locus YCL011C, strain gbp2, active compounds read low 0.993 | locus YCL016C, strain dcc1, active compounds read low 0.983 | locus YCL061C, strain MRC1, active compounds read low 1 | locus YCL069W, strain vba3, active compounds read low 0.995 | locus YCR088W, strain abp1, active compounds read low 0.992 | locus YDL005C, strain med2, active compounds read low 0.986 | locus YDL040C, strain nat1, active compounds read low 0.985 | locus YDR001C, strain nth1, active compounds read low 0.977 | locus YDR069C, strain doa4, active compounds read low 0.993 | locus YDR137W, strain rgp1, active compounds read low 0.962 | locus YDR159W, strain sac3, active compounds read low 1.04 | locus YDR195W, strain ref2 0.945 | locus YDR297W, strain sur2, active compounds read low 1 | locus YDR334W, strain swr1, active compounds read low 0.988 | locus YDR335W, strain msn5, active compounds read low 0.991 | locus YDR392W, strain spt3, active compounds read low 0.955 | locus YEL003W, strain gim4, active compounds read low 0.999 | locus YEL037C, strain rad23, active compounds read low 0.998 | locus YEL061C, strain CIN8 (second series), active compounds read low 0.997 | locus YER015W, strain faa2, active compounds read low 0.997 | locus YER016W, strain bim1, active compounds read low 0.993 | locus YER111C, strain swi4, active compounds read low 1 | locus YER155C, strain BEM2 (second series), active compounds read low 1.02 | locus YFR010W, strain ubp6, active compounds read low 0.991 | locus YGL167C, strain pmr1, active compounds read low 0.999 | locus YGL173C, strain kem1, active compounds read low 1 | locus YGL227W, strain vid30, active compounds read low 0.996 | locus YGL240W, strain doc1, active compounds read low 1.01 | locus YGL253W, strain hxk2, active compounds read low 1 | locus YHR013C, strain ard1, active compounds read low 0.998 | locus YHR027C, strain rpn1, active compounds read low 0.984 | [2] 0.966 | [3] 0.976 | locus YHR142W, strain chs7, active compounds read low 0.996 | locus YJL092W, strain hpr5, active compounds read low 1 | locus YJL095W, strain BCK1 (second series), active compounds read low 0.999 | [4] 0.98 | locus YJL115W, strain asf1, active compounds read low 0.979 | locus YJL129C, strain trk1, active compounds read low 1 | locus YJL154C, strain vps35, active compounds read low 0.986 | locus YJL164C, strain tpk1, active compounds read low 0.971 | locus YJL166W, strain qcr8, active compounds read low 1 | locus YJL187C, strain SWE1, active compounds read low 0.996 | [5] 0.89 | locus YKL160W, strain elf1, active compounds read low 0.99 | locus YKR026C, strain gcn3, active compounds read low 1 | locus YKR091W, strain srl3, active compounds read low 0.981 | locus YLL001W, strain dnm1, active compounds read low 0.974 | locus YLL026W, active compounds read low 0.992 | locus YLL041C, strain sdh2, active compounds read low 1 | locus YLR027C, strain aat2, active compounds read low 1 | [6] 0.888 | locus YLR221C, strain rsa3, active compounds read low 1.03 | locus YLR258W, strain gsy2, active compounds read low 1 | locus YLR262C, strain YPT6 (second series), active compounds read low 0.949 | locus YLR320W, strain mms22, active compounds read low 1.02 | locus YLR342W, strain FKS1, active compounds read low 0.99 | locus YLR357W, strain rsc2, active compounds read low 0.97 | locus YLR370C, strain arc18, active compounds read low 1.01 | locus YLR384C, strain iki3, active compounds read low 0.991 | locus YML120C, strain ndi1, active compounds read low 0.994 | locus YMR058W, strain fet3, active compounds read low 0.991 | locus YMR125W, strain sto1, active compounds read low 0.965 | locus YMR129W, active compounds read low 0.998 | locus YMR205C, strain PFK2, active compounds read low 0.973 | locus YMR231W, strain pep5, active compounds read low 0.971 | locus YNL071W, strain lat1, active compounds read low 0.995 | [7] 0.888 | locus YNL209W, strain ssb2, active compounds read low 0.997 | locus YNL248C, strain rpa49, active compounds read low 0.978 | locus YNL322C, strain KRE1 (second series), active compounds read low 1 | locus YNR049C, strain mso1, active compounds read low 0.998 | locus YOR001W, strain rrp6, active compounds read low 1.01 | locus YOR070C, strain gyp1, active compounds read low 0.991 | locus YOR080W, strain dia2, active compounds read low 1.01 | locus YOR083W, strain WHI5, active compounds read low 0.986 | locus YOR106W, strain vam3, active compounds read low 0.963 | [8] 0.949 | locus YOR265W, strain rbl2, active compounds read low 1 | locus YOR270C, strain vph1, active compounds read low 0.954 | locus YOR290C, strain snf2, active compounds read low 0.956 | locus YPL051W, strain arl3, active compounds read low 1.01 | locus YPL078C, strain atp4, active compounds read low 0.979 | locus YPL106C, strain sse1, active compounds read low 1.02 | locus YPL240C, strain hsp82, active compounds read low 1.01 | [9] 0.945
